# Test results published in the supplement of paper PMC8975748.
# Where a name gives a salt, the structure may show the parent alone.
# Tested on: Saccharomyces cerevisiae BY4741 SeMeCo community
# Assay: z-score of subpopulation abundance vs DMSO median, subpopulation auxotrophic for LUM; higher = larger share of this subpopulation than in DMSO controls
# Details: 10 µM; 24 h; SM minimal medium; subpopulation (auxotrophy): LUM
# Description: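 Fluorescent four-plasmid SeMeCo (self-establishing metabolically cooperating S. cerevisiae BY4741 community; plasmids pH-mRuby2, pL-mWasabi, pU-eCFP, pM-TagRFP657) was grown 24 h in minimal SM medium with each Selleck FDA-approved drug at 10 µM in 384-well plates. Cells were fixed and imaged by high-content confocal microscopy. For each auxotrophic subpopulation (and the prototroph), a z-score gives the deviation from the DMSO vehicle-control population median.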
row,Structure (SMILES),z-score of subpopulation abundance
1,COc1ccc2[nH]cc(CCN)c2c1 [5-Methoxytryptamine],0.78
2,C=C[C@H]1CN2CC[C@H]1C[C@H]2[C@H](O)c1ccnc2ccccc12 [Cinchonidine],0.19
3,CN[C@@H]1[C@@H](O)[C@@H](O[C@@H]2[C@@H](O)[C@H](O[C@H]3O[C@H](CN)CC[C@H]3N)[C@@H](N)C[C@H]2N)OC[C@]1(C)O.CN[C@@H]1[C@@H](O)[C@@H](O[C@@H]2[C@@H](O)[C@H](O[C@H]3O[C@H]([C@@H](C)N)CC[C@H]3N)[C@@H](N)C[C@H]2N)OC[C@]1(C)O.CN[C@@H]1[C@@H](O)[C@@H](O[C@@H]2[C@@H](O)[C@H](O[C@H]3O[C@H]([C@@H](C)NC)CC[C@H]3N)[C@@H](N)C[C@H]2N)OC[C@]1(C)O [Gentamicin Sulfate],-0.47
4,CC(=O)O[C@H]1C[C@@H]2CC[C@@H]3[C@H](CC[C@@]4(C)[C@H]3C[C@H]([N+]3(C)CCCCC3)[C@@H]4OC(C)=O)[C@@]2(C)C[C@@H]1[N+]1(C)CCCCC1 [Pancuronium dibromide],-0.96
5,CC(C)(O)C(Cl)(Cl)Cl [Chlorobutanol],0.26
6,CC1(C)SC2C(N)C(=O)N2C1C(=O)O (stereo not given) [6-Aminopenicillanic acid],-0.93
7,CC[C@H]1CN2CC[C@]3(C(=O)Nc4ccccc43)[C@@H]2C[C@@H]1/C(=C\OC)C(=O)OC [Rhynchophylline],-0.36
8,C=CN1CCCC1=O.II [Povidone iodine],0.83
9,Cc1cc(O)ccc1Cl [Chlorocresol],-0.61
10,O=[N+]([O-])C(Br)(CO)CO [Bronopol],-0.07
11,CN1[C@@H]2CC[C@H]1C[C@@H](OC(=O)[C@H](CO)c1ccccc1)C2 [Hyoscyamine],-0.43
12,CNC1CC(N)C(O)C(OC2OC(CO)C(O)C3OC4(OC(C(N)CO)C(O)C(O)C4O)OC23)C1O (stereo not given) [Hygromycin B],-0.17
13,Oc1cccc2cccnc12 [8-Hydroxyquinoline],-0.89
14,CN(C)C(=O)Oc1ccc[n+](C)c1 [Pyridostigmine Bromide],-0.35
15,C=C(C)[C@H]1Cc2c(ccc3c2O[C@@H]2COc4cc(OC)c(OC)cc4[C@@H]2C3=O)O1 [Rotenone (Barbasco)],-0.01
16,CC(C)=CCOc1c2occc2cc2ccc(=O)oc12 [Imperatorin],0.74
17,C[CH2][Hg][S]c1ccccc1C(=O)[O-].[Na+] [Thimerosal],21
18,CC(C)N(CCC(C(N)=O)(c1ccccc1)c1ccccn1)C(C)C (stereo not given) [Disopyramide],0.92
19,COC(=O)C1=CCCN(C)C1 [Arecoline HBr],0.07
20,Cn1cc(C2=C(c3cn(C4CCN(Cc5ccccn5)CC4)c4ccccc34)C(=O)NC2=O)c2ccccc21,-0.2

row,Structure (SMILES),z-score of subpopulation abundance
1,CN(C)[C@@H]1C(=O)C(C(N)=O)=C(O)[C@@]2(O)C(=O)C3=C(O)c4c(O)cccc4[C@@](C)(O)[C@H]3[C@H](O)[C@@H]12 [Oxytetracycline Dihydrate],0.01
2,CCC1=C[C@H]2CN3CCc4c([nH]c5ccccc45)[C@](C(=O)OC)(C2)[C@H]13 [Catharanthine],-0.3
3,C=CC[C@]1(O)CC[C@H]2[C@@H]3CCC4=CC(=O)CCC4=C3C=C[C@@]21C [Altrenogest],-0.14
4,O=C(O[C@H]1C[C@H]2CC[C@@H](C1)[N+]21CCCC1)C(O)(c1ccccc1)c1ccccc1 [Trospium chloride],-0.13
5,COc1ccc2c3c([nH]c2c1)C(C)=NCC3 [Harmaline],-4.96
6,CC[C@@H](C(N)=O)N1CCCC1=O [Levetiracetam],-0.55
7,CN1[C@@H]2C[C@@H](OC(=O)[C@H](CO)c3ccccc3)C[C@H]1[C@@H]1O[C@@H]12 [Scopolamine HBr],-0.9
8,CN(C)[C@@H]1C(=O)C(C(N)=O)=C(O)[C@@]2(O)C(=O)C3=C(O)c4c(O)ccc(Cl)c4[C@@](C)(O)[C@H]3C[C@@H]12 [Chlortetracycline HCl],-0.67
9,Cc1cc(C(C#N)c2ccc(Cl)cc2)c(Cl)cc1NC(=O)c1cc(I)cc(I)c1O (stereo not given) [Closantel],0.43
10,COc1ccc2c(c1)[C@]13CCCC[C@@H]1[C@H](C2)N(C)CC3 [Dextromethorphan hydrobromide hydrate],-0.51
11,CCN(C)C(=O)Oc1cccc([C@H](C)N(C)C)c1 [Rivastigmine Tartrate],-0.01
12,CCCN1C[C@H](CSC)C[C@@H]2c3cccc4[nH]cc(c34)C[C@H]21 [Pergolide Mesylate],-0.65
13,C[N+](C)(C)CCCCCCCCCC[N+](C)(C)C [Decamethonium Bromide],0.08
14,CCN(CC)CCOC(=O)C(O)(c1ccccc1)c1ccccc1 [Benactyzine hydrochloride],-0.06
15,Oc1cc(Cl)ccc1Oc1ccc(Cl)cc1Cl [Triclosan],0.02
16,CC(=O)OCC1=C(C(=O)O)N2C(=O)C(N)C2SC1 (stereo not given) [7-Aminocephalosporanic acid],-0.51
17,CC[C@@]1(O)C(=O)OCc2c1cc1n(c2=O)Cc2cc3ccccc3nc2-1 [Camptothecin],-0.25
18,COc1ccc(C(CN(C)C)C2(O)CCCCC2)cc1 (stereo not given) [Venlafaxine HCl],1.02
19,"NCC(O)c1ccc(O)cc1 (racemic) [(+,-)-Octopamine HCl]",0.58
20,N#Cc1nn(-c2c(Cl)cc(C(F)(F)F)cc2Cl)c(N)c1[S+]([O-])C(F)(F)F (stereo not given) [Fipronil],-0.72
